# HT1080 IDH1KD tx: kills HT-1080 cells with IDH1 knockdown. 360,000 tested, 2% active. Potency, µM (doses to about 46.1 µM), inactives show at the highest dose activity, negative = toxicity, usual class: cytotoxic. HT-1080 IDH1 knockdown viability, ATP luminescence, 48 h. AID 686971;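 note: potency is the fitted concentration of half-maximal effect; 0% = DMSO wells and -100% = cell-free medium wells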
#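 In this qHTS, HT-1080 cells depleted of IDH1 are exposed for 48 h at 37 °C to compound titrations. Toxicity is scored from CellTiter-Glo luminescence, with DMSO as full viability and medium alone as none.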
# TDP1 cell noCPT: qHTS for Inhibitors of human tyrosyl-DNA phosphodiesterase 1 (TDP1): qHTS in cells in absence of CPT. DT40 Tdp1-/- hTDP1 cells, no CPT, ATP luminescence, 48 h. 420,000 tested, 15% active. Potency, µM (series often up to 46.2 µM), without a hit: top-dose activity change, negative = growth inhibition, most hits filed as inhibitors; note: potency is the fitted concentration of half-maximal effect; nearly all actives have a fitted effect of over 55% in size
#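 Seeded 400 DT40-hTDP1 cells/well (vehicle DMSO, no 20 nM CPT); pinned compounds; ≥48 hr at 37 °C; CellTiter-Glo luminescence as viability measure.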
# IL1B secr inh: inflammasome signaling inhibition, IL-1 beta readout; THP-1 LPS/ATP IL-1B secretion, AlphaLISA, 16 h; stronger effect = lower value; activity change, % at 57.5 µM; 360,000 tested, 4.7% active; in the data active = activity change below about -50%; inconclusive = mostly about -30% to -49%
#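 Secreted IL-1B measured by AlphaLISA bead assay after 16 h compound exposure of THP-1 cells; compounds (final up to 57.5 uM) added 1 h before LPS (250 ng/mL) and ATP (1.25 mM) stimulation; lower signal means less secretion.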
# HT1080-NT tox: kills 2HG-producing HT-1080-NT fibrosarcoma cells; Potency, µM (top dose mostly 46.1 µM), for inactives: at the highest dose activity, negative = less viability, usual class: cytotoxic; HT-1080-NT fibrosarcoma viability, CellTiter-Glo ATP luminescence, 48 h; 360,000 tested, 1.6% active;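 note: NT is the 2HG producing partner of a matched IDH1 knockdown line; potency is the fitted concentration of half-maximal effect; 0% = DMSO-treated cells and -100% = media-only wells without cells; nearly all actives have a fitted effect of over 55% in size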
#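 A 48-hour cytotoxicity screen used HT-1080-NT cells plated 2 hours before compound delivery. ATP-based CellTiter-Glo luminescence measured viability, normalized to DMSO and no-cell controls.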
# TDP1 cell CPT: growth inhibition of DT40 Tdp1-/-;hTDP1 cells with camptothecin (screen for TDP1 inhibitors) | chicken DT40 Tdp1-/-;hTDP1 cells + 20 nM CPT, ATP luminescence, 48 h | Potency, µM (doses to about 46.2 µM), for inactives: at the top dose activity change, negative = growth inhibition, actives largely listed as inhibitors | 420,000 tested, 12% active; note: potency is the fitted concentration of half-maximal effect; nearly all actives have a fitted effect of over 55% in size
#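 Chicken DT40 Tdp1-/- cells complemented with human TDP1, 400 cells/well, exposed to compounds plus 20 nM camptothecin for at least 48 h at 37 C; viability read as ATP content by CellTiter-Glo luminescence.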
# * = called active by the depositor; ? = inconclusive; . = no result given; [ ] = another dose, or the depositor's remark. Rows were chosen to be rich in hits. Some 19% of all compounds tested hit in one or more screens of this group. Unless noted, calls come from the whole dose curve; as a rule, active = well fitted curve in the direction sought with a large enough effect; inconclusive = small, poorly fitted or top-dose-only effect, or another doubt; inactive = no such curve, though single readings can be large; an effect the other way counts as inactive or inconclusive. Unless noted, % is set by controls: 0 for no effect and ±100 for the full control effect.
SMILES,HT1080 IDH1KD tx,TDP1 cell noCPT,IL1B secr inh,HT1080-NT tox,TDP1 cell CPT
C=CCn1c(CSc2ccccc2[N+](=O)[O-])n[nH]c1=S,-1%,-20%,42,6%,5%
O=C(NCc1ccccn1)c1cc(-c2ccccc2)nc2ccccc12,20%,-3%,-2,10%,5%
O=C1CCN(C(=O)c2cccs2)c2ccccc21,0%,-17%,28,-1%,4%
O=C(NCc1ccccc1)c1cc(-c2ccncc2)nc2ccccc12,-16%,?,26,-4%,?
COc1ccc(/C=C/C(=O)Nc2cccc(S(=O)(=O)N3CCOCC3)c2)cc1OC,1%,16µM*,10,-1%,?
Cc1ccc(OCC(=O)c2cc(C)n(Cc3cccs3)c2C)c([N+](=O)[O-])n1,?,5.8µM*,-22,?,6.5µM*
O=C(CSc1nc2ccncc2[nH]1)Nc1ccccc1C(F)(F)F,0%,15µM*,38,-2%,?
Cc1ccc(-c2nc(N/N=C/c3cccnc3)c3ccccc3n2)cc1,?,18µM*,?,11µM*,23µM*
CCCS(=O)(=O)NCc1c(C)ncc2c1CCN(C(=O)/C=C/c1cccc(Cl)c1)C2,.,-20%,.,.,5%[9.04 µM]
COc1ccc(C(=O)N2CCC(C(=O)Nc3ccc4c(c3)OCO4)CC2)cc1,-7%,-10%,-2,-4%,-9%
COc1cccc(-c2cc(C(=O)NCC3CCCO3)on2)c1 (stereo unspecified),22%,5%,5,14%,14%
COc1ccccc1NC(=S)NNC(=O)c1ccc(Cl)cc1Cl,-10%,?,14,0%,?
CCOC(=O)c1c(NC(=O)CN2C(=O)NC3(CCCCCC3)C2=O)sc(C)c1-c1ccc(C)cc1,?,16µM*,-9,-25%,23µM*
C[C@H](NC(=O)c1nc[nH]c1C(=O)N[C@@H](C)c1ccccc1)C(=O)OC(C)(C)C,3%,3%,0,8%,?
CCNC(=O)C1(C)CCCN(C(=O)c2cccnc2Oc2ccccc2)C1 (stereo unspecified),17%,-20%,21,17%,12%
CCOC(=O)CNC(=O)c1ccc2[nH]c3c(c2c1)CCCC3,0%,-14%,10,12%,15%
CC(=O)n1cc([C@H]2C=C(C(N)=O)O[C@@H](OCc3ccc(CO)cc3)C2)c2ccccc21,-1%,?,35,-22%,?
CCc1ccc(-c2nc(CN3CCCC(C(=O)NCCc4ccc(OC)c(OC)c4)C3)c(C)o2)cc1 (stereo unspecified),?,13µM*,-59*,-30%,23µM*
C[C@@H]1CCCCO[C@@H](CN(C)S(C)(=O)=O)[C@@H](C)CN([C@H](C)CO)C(=O)c2cc(N(C)C)ccc2O1,11%,-16%,17,14%,-11%
Cc1ccc(N2CC(C(=O)N3CCOCC3)CC2=O)cc1Cl (stereo unspecified),17%,12%,3,-2%,-3%
Cc1[nH]c2ccccc2c1C(=O)/C=C/c1ccccc1Cl,-20%,?,-105*,?,-28%
CC(C)(C)C(=O)Nc1ccc(/C=C/C(=O)c2ccco2)cc1,23µM*,?,-102*,?,?
COc1ccc(C(C)=O)cc1CSc1nc(NCc2ccc(Cl)cc2)c2ccccc2n1,.,-23%,.,.,?
COc1ccc(NC(=O)CSc2c(C(C)C)cnc3c2c(=O)n(C)c(=O)n3C)c(OC)c1,.,23µM*,.,.,23µM*
CN(C)CCN1CCN(C(c2ccnc3ccccc23)c2nnnn2-c2ccc3c(c2)OCCO3)CC1 (stereo unspecified),-2%,16µM*,-10,-26%,-23%
SMILES,HT1080 IDH1KD tx,TDP1 cell noCPT,IL1B secr inh,HT1080-NT tox,TDP1 cell CPT
Cc1c(Cl)cccc1-n1ncc(C(=O)N2CCC(C)CC2)c1C1CCN(C(=O)OC(C)(C)C)CC1,.,21µM*,.,.,?
CC(Sc1ccc(Cl)cc1)C(=O)NNC(=O)c1ccco1 (stereo unspecified),4%,9%,1,-2%,6%
C[C@@H]1CN([C@H](C)CO)C(=O)CCCn2cc(nn2)CO[C@H]1CN(C)S(=O)(=O)c1cccc(C#N)c1,12%,-14%,26,16%,10%
COc1ccc(OC)c(S(=O)(=O)N2CCCC(C(=O)N3CCCCCC3)C2)c1 (stereo unspecified),9%,-7%,15,-1%,-1%
CCCCN(C=O)c1c(CC)nc2c(OCc3ccc(Cl)cc3Cl)cccn12,?,9.2µM*,-19,?,21µM*
Cc1cc2ccccc2n2c(SCC(=O)Nc3ccc(S(=O)(=O)N4CCC(C)CC4)cc3)nnc12,-3%,23µM*,-9,1%,29µM*
CCOc1ccc(CSC(=N)N)cc1,-1%,18µM*,22,-7%,26µM*
Cc1ccc(NC(=O)C[n+]2cc(-c3ccc(C)cc3)n3c2CCC3)cc1,-1%,5.2µM*,.,-8%,4.1µM*
CC1CCN(C(=O)c2cc(-c3ccc(Cl)cc3)on2)CC1,.,-21%,.,.,?
Cc1ccc(/C=N/N2CCN(C3c4ccccc4-c4ccccc43)CC2)o1,-12%,18µM*,-13,5%,?
Cc1ccc(NC(=O)CSc2nnc(-c3ccoc3C)n2CCCN(C)C)cc1Cl,-17%,-11%,-61*,-16%,-6%
Cc1ccc(-c2nnc(Nc3ccc(Br)cc3)c3ccccc23)cc1S(=O)(=O)NCC1CCCO1 (stereo unspecified),.,4.1µM*,.,.,16µM*
O=C1c2ccccc2C(=O)N1CCN1CCCCC1,6%,-11%,2,8%,-27%
CCOC(=O)COc1cc(C)c(Cl)cc1C(=O)c1ccn2nc(-c3ccc(OC)cc3)cc2n1,.,13µM*,.,.,?
Cc1cnc(NC(=O)COc2cccc3c2OC(C)(C)C3)s1,6.5µM*,?,-9,-11%,?
COc1cc(C(=O)N=c2sc3ccccc3n2C)cc(OC)c1OC,-1%,8.2µM*,23,-2%,7.3µM*
CCOC(=O)c1c(NC(=O)c2nn(CC)cc2Br)sc2c1CCCCC2,9%[9.24 µM],?,?,8%,18µM*
COc1ccc(CCNC(=O)c2cccnc2)cc1,2%,-20%,14,6%,-10%
O=C(c1cc(-c2ccncc2)nc2ccc(Cl)cc12)N1CCN(Cc2ccc3c(c2)OCO3)CC1,-11%,23µM*,-83*,-6%,16µM*
CN(C)CCCNC(=O)CC1C[C@H](C(=O)N2CCOCC2)[C@@]2(CCC3CCCC3)c3[nH]c4ccccc4c3CCN2C1=O (stereo partly specified),2%,-16%,10,1%,-17%
CCN1CCN(CCCOc2ccc(Cl)cc2Br)CC1,-23%,16µM*,-4,?,?
CCOC(=O)c1[nH]nc(-c2cc(CC)c(O)cc2O)c1-c1cscn1,?,?,-61*,?,?
CCCn1c(C(C)Nc2nc(-c3ccc(OC)cc3)cs2)nc2ccccc21 (stereo unspecified),-12%,?,54,-10%,?
O=C(Nc1cc(S(=O)(=O)N2CCOCC2)ccc1N1CCOCC1)c1ccc([N+](=O)[O-])s1,5%,7.3µM*,?,-13%[9.24 µM],12µM*
O=C(c1cc(-c2ccncc2)nc2ccccc12)N1CCN(c2ncccn2)CC1,-6%,?,22,-1%,-11%

# Screening data (PubChem BioAssay)
